# Results: PubChem BioAssay (EPA / NIEHS)
# Where “and” joins values, the source holds several entries; their conditions need not be identical. Identical values can stand only once. Inconclusive results are not listed. The source holds several records for some structures; these can differ, active in one and inactive in another. Calls of active or inactive are those of the source. Rule for the calls, unless noted: active = hit-call score of the fitted dose curve at least 0.9, where 1 is the maximum; inactive = score below 0.9.
# Experiments:
# [1] = BSK_BT_PBMCCytotoxicity: PBMC Cytotoxicity Assessment in the BioMAP Diversity Plus: BT Assay (AID 2284225); settings: primary human B cells with PBMC;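 note: PBMC viability measured by Alamar Blue dye reduction fluorescence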
# How it was run: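 Primary human co-culture of B cells and PBMC, pre-dosed 1 h then activated with SEB and TSST-1. Cytotoxicity is taken from Alamar Blue dye reduction, added for 6 h at the end of a 90 h incubation.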
# [2] = CCTE_Mundy_HCI_Cortical_Synap_Neur_Matur_NeuriteSpotCountPerNeuron: CCTE's Synaptogenesis and Neurite Maturation Assay in rat cortical cells for Neurite Spot Count per Neuron Count, Mundy Lab (AID 2284215)
# How it was run: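 Developing rat cortical neurons, with glia suppressed by AraC, are exposed to chemicals from DIV 7 to DIV 12. Automated fluorescence imaging of MAP2-labelled neurites and synaptophysin puncta yields a count per neuron, normalised against DMSO wells.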
# [3] = CCTE_Mundy_HCI_Cortical_Synap_Neur_Matur_SynapseCount: CCTE's Synaptogenesis and Neurite Maturation Assay in rat cortical cells for Synapse Count, Mundy Lab (AID 2284218)
# How it was run: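 Endpoint: synapses/neuron by HCI (synaptophysin puncta on MAP2-labelled neurites, Hoechst nuclei). Rat primary cortical cells, AraC DIV 5, dosed DIV 7, fixed DIV 12; DMSO negative control.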
# [4] = CCTE_Mundy_HCI_hN2_NOG_NeuriteCount: CCTE's Neurite Outgrowth Assay in human hN2 cells for Neurite Count, Mundy Lab (AID 2284219; active = hit-call score of the fitted dose curve at least 0.9, where 1 is the maximum)
# How it was run: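 In this morphology assay, hNP1-derived neurons received test chemical 2 h post-plating and were fixed two days later in warm paraformaldehyde/sucrose containing Hoechst 33342. Neurites, labelled by rabbit anti-βIII-tubulin (1:800) and Alexa Fluor-488 (1:500), were counted automatically.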
# [5] = CCTE_Mundy_HCI_hN2_NOG_NeuriteLength: CCTE's Neurite Outgrowth Assay in human hN2 cells for Neurite Length, Mundy Lab (AID 2284220; active = hit-call score of the fitted dose curve at least 0.9, where 1 is the maximum)
# How it was run: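 Read-out is neurite length from high-content imaging of βIII-tubulin/Alexa Fluor-488-labelled neurons, referenced to DMSO controls.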
# [6] = CCTE_Mundy_HCI_hN2_NOG_NeuronCount: CCTE's Neurite Outgrowth Assay in human hN2 cells for Neuron Count, Mundy Lab (AID 2284221; active = hit-call score of the fitted dose curve at least 0.9, where 1 is the maximum)
# How it was run: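 Read-out is the number of betaIII-tubulin-positive neurons imaged by automated high-content analysis, with DMSO as negative control.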
# [7] = CCTE_Mundy_HCI_Cortical_Synap_Neur_Matur_NeuriteCount: CCTE's Synaptogenesis and Neurite Maturation Assay in rat cortical cells for Neurite Count, Mundy Lab (AID 2284222);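 for outcome: exposure from day 7 to day 12 in vitro with readout at day 12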
# How it was run: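 Primary rat cortical cells were plated, treated with AraC at DIV 5, then exposed to chemicals from DIV 7 through DIV 12. After fixation and immunostaining for MAP2 and synaptophysin, imaging quantified neurites, with DMSO as the negative control.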
# [8] = CCTE_Mundy_HCI_Cortical_Synap_Neur_Matur_CellBodySpotCount: CCTE's Synaptogenesis and Neurite Maturation Assay in rat cortical cells for Cell Body Spot Count, Mundy Lab (AID 2284223)
# How it was run: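 Chemicals were applied to AraC-treated rat primary cortical cells at DIV 7 and measured at DIV 12. Fixed cells were labelled for MAP2, synaptophysin and nuclei, and high-content imaging gave cell body synaptophysin spot counts per neuron relative to DMSO.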
# [9] = CCTE_Mundy_HCI_hNP1_Pro_ResponderAvgInten: CCTE's Proliferation Assay in human neuroprogenitor cells, Mundy Lab (AID 2284224; active = hit-call score of the fitted dose curve at least 0.9, where 1 is the maximum;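 note: human neural progenitor cells hNP1 derived from WA09 embryonic stem cells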)
# How it was run: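 Proliferation read as average intensity of BrdU-positive cells, imaged at 26.25 h post-dosing: chemical exposure started after 40–44 h culture, BrdU during final 4 h, paraformaldehyde fixation. Positive-direction fit relative to DMSO.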
# [10] = TAMU_PeakParms_SingleDonor1434_Chronotropy: Texas A&M University (TAMU) 1.5-hr Human Induced Pluripotent Stem Cell (iPSC)-derived Cardiomyocytes Calcium (Ca+2) Flux Assay for Cardiotoxicity: Chronotropy (changes in peak frequency) (AID 2284217); settings: actives raise or lower the signal
# How it was run: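 iPSC-CMs, donor 1434; 4 conc (0.2–100 uM), 0.5% v/v DMSO, 90 min, 37C/5% CO2; Ca2+ flux fluorescence → peak.freq.avg; peak.freq.avg = 0 dropped; bidirectional fit vs DMSO; EC05 POD.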
structure (smiles),measurement,setting,value
Nc1ncc([N+](=O)[O-])s1,outcome,[1],inactive
COP(=O)(OC)O/C(=C\Cl)c1cc(Cl)c(Cl)cc1Cl,outcome,[2],inactive
same,outcome,[3],inactive
same,AC50,[4],6.28 µM (active)
same,AC50,[5],5.52 µM (active)
same,AC50,[6],7.22 µM (active)
same,outcome,[7],inactive
same,outcome,[8],inactive
same,AC50,[9],67 µM (active)
COC[C@H](C)N(C(=O)CCl)c1c(C)csc1C,outcome,[1],inactive
CC(C)(C)c1cc(O)ccc1O,outcome,[10],inactive
CC(=O)C(Cl)C(=O)N(C)C (stereo unspecified),AC50,[1],20 µM (active)
CCSC(C)CC1CC(=O)C(C(CC)=NOC/C=C/Cl)=C(O)C1 (stereo unspecified),outcome,[1],inactive
O=C1C2(Cl)C3(Cl)C4(Cl)C(Cl)(Cl)C5(Cl)C3(Cl)C1(Cl)C5(Cl)C24Cl (stereo unspecified),AC50,[2],20.7 µM (active)
same,AC50,[3],19.3 µM (active)
same,AC50,[7],24.1 µM (active)
same,AC50,[8],9.8 µM (active)
same,AC50,[9],21.7 µM (active)
Oc1cccc2cccnc12,outcome,[10],inactive
O=[N+]([O-])c1ccc2c3c(cccc13)CC2,outcome,[1],inactive
ClC(Cl)=C(Cl)C(Cl)=C(Cl)Cl,outcome,[10],inactive
same,AC50,[1],11.1 µM (active)
Oc1ccc(-c2ccccc2)cc1,outcome,[1],inactive
C=C(C)C(=O)[O][Sn]([CH2]CCC)([CH2]CCC)[CH2]CCC,AC50,[2],0.0597 µM (active)
same,AC50,[3],0.0672 µM (active)
same,AC50,[7],0.223 µM (active)
same,AC50,[8],0.142 µM (active)
same,AC50,[9],0.249 µM (active)
CCOP(=S)(OCC)SCCS(=O)(=O)CC,outcome,[1],inactive
COP(=S)(OC)Oc1ccc(Sc2ccc(OP(=S)(OC)OC)cc2)cc1,outcome,[1],inactive
BrCCBr,outcome,[1],inactive
CCOP(=S)(OCC)Oc1nc(Cl)c(Cl)cc1Cl,AC50,[2],50 µM (active) and 24.7 µM (active)
same,outcome,[10],inactive
same,AC50,[3],50 µM (active) and 27.4 µM (active)
same,AC50,[4],29.1 µM (active)
same,AC50,[5],28.4 µM (active)
same,AC50,[6],17.1 µM (active)
same,AC50,[7],30 µM (active)
same,AC50,[8],83.2 µM (active)
same,outcome,[8],inactive
same,AC50,[9],24.3 µM (active) and 73.3 µM (active)
CC(C)c1ccc(CO)cc1,outcome,[1],inactive
COc1cc(OC)nc(NC(=O)NS(=O)(=O)c2ncccc2C(=O)N(C)C)n1,outcome,[1],inactive
CCOP(=S)(OCC)Oc1ccc(S(C)=O)cc1 (stereo unspecified),outcome,[1],inactive
O=C(O)CCC(F)(C(F)(F)F)C(F)(F)F,outcome,[1],inactive
COC(=O)c1sccc1S(=O)(=O)NC(=O)Nc1nc(C)nc(OC)n1,outcome,[1],inactive
